Shown are actives, neighbours in structure and some others; about 2.1% of the full set was active somewhere.
PfHsp40 rescue = rescue of yeast from PfHsp40 toxicity, primary screen, S. cerevisiae, ATP luminescence | S. cerevisiae expressing PfHsp40, growth rescue | growth rescue, % at 12.5 µM | hit rate 0.68% among 340,000 | AID 504582, 2011; in the data active means growth rescue above about 28%, passing the limit was not always enough; inconclusive means no clear call, values can overlap the other calls;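 further: yeast W303a lacking pdr1 and pdr3 grown in galactose medium; growth measured after three days at 30 °C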
PrP UTR inh = inhibition of PrP 5' UTR reporter expression; AID 488862, 2010; cell-based PrP 5' UTR mRNA reporter, plate reader; inhibition, % (no concentration beside the values); hit rate 0.35% among 340,000; in the data active means inhibition above about 52%; further: 0 = median of the neutral control wells
RN4220 kill = growth inhibition of S. aureus RN4220, primary screen, OD600. 16 h. inhibition, % (test concentration not listed). hit rate 0.33% among 330,000; in the data active means inhibition above about 85%;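 further: plate controls were untreated cells for no effect and reference antibiotic for full effect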
PrPC TRFRET = inhibitors of human cell surface prion protein PrPC, primary screen, cell-based, TR-FRET; Major prion protein (Homo sapiens), P04156; inhibition, % at 13.8 µM; hit rate 0.43% among 370,000; TR-FRET read-out; in the data active means inhibition above about 24%; further: 0% = median of the test wells and 100% = reference compound wells
ugtP null kill = growth inhibition of ugtP-null S. aureus, primary screen, RN4220 ugtP deletion, OD600; 16 h; growth inhibition, % (test concentration not listed); hit rate 0.54% among 330,000; in the data active means growth inhibition above about 68%;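 further: plate controls were untreated wells for no effect and antibiotic for full effect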
CCHF vOTU inh = CCHFV vOTU protease inhibitors, primary screen, biochemical, Pep-AMC substrate, fluorescence | Crimean-Congo hemorrhagic fever virus L polyprotein viral ovarian tumor (vOTU) protease … | inhibition, % at 11.5 µM | hit rate 0.55% among 370,000 | AID 651958, 2012; in the data active means inhibition above about 30%; further: 0% = vehicle wells with enzyme and 100% = no enzyme wells
PrP 5UTR single = prion 5' UTR mRNA inhibition, cherry-pick retest | shares compounds with PrP UTR inh | cell-based prion protein 5' UTR reporter, plate reader | inhibition, % at 2.5 µM | hit rate 48% among 1,100 | AID 504592, 2011; in the data active means inhibition above about 54%; inconclusive means no clear call, values can overlap the other calls
An asterisk follows results filed as active; ? = inconclusive; nt = no result shown; ! = a repeat was not active.

SMILES | PfHsp40 rescue | PrP UTR inh | RN4220 kill | PrPC TRFRET | ugtP null kill | CCHF vOTU inh | PrP 5UTR single
CCCCCCCCCC(=O)NC(CN1CCOCC1)C(O)c1ccccc1 (stereo not drawn) | nt | nt | 8.5 | nt | -0.8 | nt | nt
NC(=NN=Cc1ccc([N+](=O)[O-])cc1)c1nonc1N | nt | nt | 3.5 | nt | 3.5 | nt | nt
C=CCCC(Cc1ccc(F)cc1)C(=O)OCC(Cc1ccccc1)NC(=O)C(CC=C)CC(=O)NC(CO)Cc1ccccc1 (stereo not drawn) | nt | nt | 6.0 | nt | 11.8 | nt | nt
CN(C)C(=O)c1cc(C(=O)c2c(F)cccc2F)c[nH]1 | -1.2 | 67.6* | -2.2 | -5.1 | 0.6 | -7.9 | -13.5
CC1CN(C(C)CO)C(=O)c2cccc(NC(=O)C3CC3)c2OC1CN(C)CC1CCCCC1 (stereo not drawn) | nt | nt | 1.4 | nt | 5.4 | nt | nt
c1ccc(-c2noc(-c3ccc4c(c3)OCO4)n2)nc1 | -1.1 | 85.9* | 1.2 | 4.0 | 4.0 | -37.0 | 84.5*
O=C(c1ccc(Br)cc1)c1cc([N+](=O)[O-])ccc1N1CCCCC1 | 0.1 | 58.2* | -0.1 | -5.1 | 6.0 | -0.3 | 93.7*
O=c1[nH]c(=O)n([C@H]2C[C@H](O)[C@@H](CO)O2)cc1F | -1.1 | 35.3 | nt | 11.9 | nt | 6.4 | nt
Cc1ccc(C(=O)Nc2cnc3ccccc3c2)cc1 | -1.3 | 88.9* | 0.6 | -0.8 | -5.4 | 5.5 | 86.8*
Cn1cnnc1SCc1ccc(C(=O)NN=Cc2cccs2)cc1 | nt | nt | 3.7 | nt | 3.1 | nt | nt
Cc1ccc(/C=C2\SC(=S)N(NS(=O)(=O)c3ccc(C)cc3)C2=O)cc1 | -1.4 | -8.4 | 62.4 | 5.3 | 38.4 | -2.0 | nt
O=S(=O)(Cc1cc(-c2ccccc2)no1)c1ccccc1 | 0.9 | 50.9* | 10.3 | 1.0 | 4.8 | -9.1 | 4.6
Cc1nn(Cc2ccccc2Cl)c2sc(C(=O)NC(C)(C)C)cc12 | 2.3 | 3.9 | -2.8 | 7.3 | -1.9 | 3.5 | nt
O=C(O)c1ccc(C=NN=Cc2ccco2)cc1 | 0.3 | 62.0* | nt | -3.9 | nt | 15.1 | -0.3
Cc1ccccc1C(=O)N1CCC(C(=O)Nc2nccs2)CC1 | 1.6 | 88.0* | 2.9 | -4.1 | 8.9 | -0.6 | -16.8
COc1cc(/C=C2\COC/C(=C\c3cc(OC)c(OC)c(OC)c3)C2=O)cc(OC)c1OC | 0.8 | 89.1* | 1.1 | -2.6 | -1.7 | -13.5 | 96.8*
C=CC[C@@H](Cc1ccc(F)cc1)C(=O)OC[C@H]1CCCN1C(=O)[C@H](CC=C)CC(=O)N[C@H](CO)Cc1ccccc1 | 21.4 | -2.1 | nt | -1.9 | nt | -1.2 | nt
CC(=O)OC(C)(C)/C=C/C(=O)[C@](C)(O)[C@H]1[C@H](O)C[C@@]2(C)[C@@H]3CC=C4[C@H](C[C@H](O)C(=O)C4(C)C)[C@]3(C)C(=O)C[C@]12C | 1.0 | 79.2* | nt | nt | nt | nt | 88.1*
Oc1ccc2c3c1O[C@H]1[C@@H](O)CC[C@@]4(O)[C@@H](C2)N(CC2CCC2)CC[C@]314 | -0.9 | 62.9*! | nt | 10.1 | nt | -7.8 | -6.5
CCC(C)C(C(=O)NCCCCCCCCCCC(=O)N1CCNCC1)n1cc(CCCCN=C(N)N)nn1 (stereo not drawn) | nt | nt | 2.5 | nt | 4.1 | nt | nt
O=C1NC(Cc2ccccc2)C(=O)N1Cc1cc([N+](=O)[O-])cc2c1OCOC2 (stereo not drawn) | 1.5 | 70.9* | 2.8 | -0.6 | 2.4 | 3.1 | -10.0
COc1cccc(Cn2c(=O)ccc3ccccc32)c1 | -1.7 | -15.3 | 6.2 | -2.7 | 6.6 | -8.4 | nt
O=C(NCc1nc2ccccc2[nH]1)c1ccc([N+](=O)[O-])cc1 | 1.7 | 74.0* | 4.7 | -33.1 | 1.0 | -4.5 | -26.1
O=C(c1cc([N+](=O)[O-])ccc1N1CCOCC1)N1CCN(c2ccccc2)CC1 | 1.5 | 81.0* | nt | 3.6 | nt | 7.7 | 92.5*
Cc1cc(Br)cn2c(Cc3ccccc3C(F)(F)F)c(-c3ccccc3)nc12 | nt | nt | nt | 3.0 | nt | 2.5 | nt
SMILES | PfHsp40 rescue | PrP UTR inh | RN4220 kill | PrPC TRFRET | ugtP null kill | CCHF vOTU inh | PrP 5UTR single
Cc1sc2ccccc2c1CC1=NCCN1 | -0.2 | -14.0 | nt | -1.2 | nt | -1.3 | nt
COc1ccc(CN(C)C(=O)c2ccc(NS(=O)(=O)c3ccccc3)cc2)c(OC)c1 | 0.2 | -2.1 | 1.6 | 3.3 | 45.0 | 16.0 | nt
N#Cc1ccc(C23CC4(C2)C(CN(CC2CCCCC2)C4c2ccccc2)C3c2ccc(C(F)(F)F)cc2)cc1 (stereo not drawn) | nt | nt | -7.1 | nt | -7.4 | nt | nt
Cc1cccc(C)c1OCc1n[nH]c(=S)o1 | 0.1 | 73.2* | 18.9 | 1.4 | 0.1 | 1.6 | -25.5
CSc1ccc(COC(=O)c2cc([N+](=O)[O-])ccc2N2CCOCC2)cc1 | -0.7 | 72.4* | 6.5 | 7.8 | -3.2 | -3.2 | 89.1*
C[C@H]1COC(=O)[C@@H](Cc2ccc(F)cc2)C/C=C\C[C@@H](CC(=O)NCCO)C(=O)N1 | -1.1 | -20.9 | nt | -0.4 | nt | 10.6 | nt
CCn1cnc2cc(NCc3ccc(OC)cc3)ccc21 | 0.9 | -19.5 | -1.4 | -4.3 | 4.6 | 9.6 | nt
CSC1SCC2C(=O)N(C)C(C(C)C)C(=O)OCC(NC(=O)c3cnc4ccccc4n3)C(=O)NC(C)C(=O)N(C)C1C(=O)N(C)C(C(C)C)C(=O)OCC(NC(=O)c1cnc3ccccc3n1)C(=O)NC(C)C(=O)N2C (stereo not drawn) | 3.9 | 92.0* | nt | 26.4* | nt | 15.3 | 92.7*
O=C(O)COc1ccccc1C=NNC(=O)CSc1nc2ccccc2c(=O)n1-c1ccc(Cl)cc1 | nt | nt | 2.7 | nt | 8.2 | nt | nt
O=C(O)CCn1cc(C=C2C(=O)NC(=S)NC2=O)c(-c2ccccc2)n1 | -1.8 | 74.4* | 5.5 | -1.1 | -1.7 | 14.4 | -0.2
CC(=O)OCC(=O)Nc1ccccc1C | 0.4 | 76.2* | 2.2 | 8.0 | 7.4 | 3.9 | -7.8
C/C(C=NNC(=O)c1sc(N)nc1C)=C\c1ccccc1 | nt | nt | 1.6 | nt | 3.1 | nt | nt
CCc1c2c(nc3ccc(OC(=O)N4CCC(N5CCCCC5)CC4)cc13)-c1cc3c(c(=O)n1C2)COC(=O)[C@]3(O)CC | 0.1 | 64.6* | 7.5 | -5.5 | 2.4 | -295.7 | 73.5*
COc1ccc(CCNC(=O)CCCCC(=O)NCCc2ccc(OC)cc2)cc1 | 2.6 | -18.6 | 3.8 | 7.2 | 1.4 | -6.1 | nt
CSC(=Nc1ccccc1)N=C(SCc1ccccc1)N(C)C | -1.5 | 73.6* | nt | -11.3 | nt | 10.7 | 39.1
COc1ccc2c(c1)sc1nc(-c3ccccc3)cn12 | -0.7 | 88.6* | 17.8 | 16.7 | 48.1 | 7.1 | 88.8*
CC(=O)N(/N=C1\Sc2ccccc2C1=O)c1ccc(C)cc1C | -0.9 | 57.8* | nt | 8.0 | nt | 4.4 | 56.2*
CC(=O)CSc1ccc(-c2nc3cc(C)c(C)cc3[nH]2)cn1 | 0.0 | 81.8* | 4.4 | -4.2 | 5.3 | 2.2 | 74.0*
COc1cccc(C(C[N+](=O)[O-])c2c(C)[nH]n(-c3ccccc3)c2=O)c1 (stereo not drawn) | -0.2 | -17.5 | nt | 4.5 | nt | 16.7 | nt
COc1ccccc1C(=O)NCC(=O)NN=Cc1cn[nH]c1-c1ccccc1 | nt | nt | 0.4 | nt | -3.0 | nt | nt

Assay outcomes deposited in PubChem BioAssay by several laboratories.
